Laboratory results published in PubChem BioAssay (NCATS).
Values joined by “and” are separate entries in the source; they are usually repeats but may differ in a detail not shown here. Identical values can stand only once. Results filed as inconclusive are left out. Active and inactive are the calls of the source. The call rests on the fitted dose curve; in most records, active means well fitted curve in the direction sought with a large enough effect; inconclusive means small, poorly fitted or top-dose-only effect, or another doubt; inactive means no such curve, though single readings can be large; an effect the other way counts as inactive or inconclusive.

Tests used:
[1] = Viability qHTS for spleen associated tyrosine kinase inhibitor (SYKi) naive MV4-11 cells (AID 1963823); further: nearly all actives have a fitted effect of over 40% in size; further: potency means the concentration at half of the fitted maximal effect
Summary of the method: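 In this viability screen, compounds acted on SYK inhibitor naive MV4-11 cells for three days (72 hr, 37 C). Remaining viable cells were measured by CellTiter-Glo luminescence following a 10 min room-temperature development.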

[2] = Quantitative highthroughput screen to assess conditional lethalithy of NOMO1 cells grown in RPMI1640 with untreated serum (RPMI+s) (AID 1963876); further: nearly all actives have a fitted effect of over 35% in size; further: potency means the concentration at half of the fitted maximal effect;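 on Viability: 100% = DMSO wells and 0% = empty wells without cells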
Summary of the method: (§1)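 Each medium arm—HPLM with 10% dialyzed FBS, or RPMI1640 with 5 mM glucose and 10% untreated or dialyzed FBS—was screened against an 11-point, 3-fold compound titration for 48 h at 37 °C, with CellTiter-Glo luminescence as endpoint.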

[3] = Quantitative highthroughput screen to assess conditional lethalithy of NOMO1 cells grown in RPMI1640 with dialyzed fetal bovine serum (RPMI+ds) (AID 1963877); further: nearly all actives have a fitted effect of over 30% in size; further: potency means the concentration at half of the fitted maximal effect;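 on Viability: series mostly up to about 46 µM; 100% = DMSO control wells and 0% = empty wells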
Summary of the method: as §1

[4] = Quantitative highthroughput screen to assess conditional lethalithy of NOMO1 cells grown in Human Plasma-Like Medium with dialyzed fetal bovine serum (HPLM+ds) (AID 1963878); further: nearly all actives have a fitted effect of over 35% in size; further: potency means the concentration at half of the fitted maximal effect;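 on Viability: 100% = DMSO wells and 0% = empty wells on each plate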
Summary of the method: as §1

[5] = Quantitative highthroughput screen to assess conditional lethalithy of P12 Ichikawa cells grown in Human Plasma-Like Medium with dialyzed fetal bovine serum (HPLM+ds) (AID 1963879); settings: Potency: viability; further: nearly all actives have a fitted effect of over 35% in size; further: potency means the concentration at half of the fitted maximal effect; on Viability: series mostly up to about 46 µM
Summary of the method: as §1

[6] = Quantitative highthroughput screen to assess conditional lethalithy of P12 Ichikawa cells grown in RPMI1640 with dialyzed fetal bovine serum (RPMI+ds) (AID 1963880); settings: Potency: P12-Ichikawa viability; further: nearly all actives have a fitted effect of over 35% in size; further: potency means the concentration at half of the fitted maximal effect;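 on Viability: 100% = DMSO wells and 0% = empty wells on each plate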
Summary of the method: as §1

[7] = Quantitative highthroughput screen to assess conditional lethalithy of P12 Ichikawa cells grown in RPMI1640 with untreated serum (RPMI+s) (AID 1963881); settings: Potency: viability; further: nearly all actives have a fitted effect of over 35% in size; further: potency means the concentration at half of the fitted maximal effect;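 on Viability: series mostly up to about 46 µM; 100% = DMSO wells and 0% = empty wells without cells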
Summary of the method: as §1

[8] = Quantitative highthroughput screen to assess conditional lethalithy of SEM cells grown in Human Plasma-Like Medium with dialyzed fetal bovine serum (HPLM+ds) (AID 1963882); further: nearly all actives have a fitted effect of over 35% in size; further: potency means the concentration at half of the fitted maximal effect; on Viability: series mostly up to about 46 µM
Summary of the method: as §1

[9] = Quantitative highthroughput screen to assess conditional lethalithy of SEM cells grown in RPMI1640 with unreated serum (RPMI+s) (AID 1963883); further: nearly all actives have a fitted effect of over 35% in size; further: potency means the concentration at half of the fitted maximal effect;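 on Viability: 100% = DMSO wells and 0% = empty wells without cells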
Summary of the method: as §1

[10] = Quantitative highthroughput screen to assess conditional lethalithy of SEM cells grown in RPMI1640 with dialyzed fetal bovine serum (RPMI+ds) (AID 1963884); further: nearly all actives have a fitted effect of over 35% in size; further: potency means the concentration at half of the fitted maximal effect;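 on Viability: series mostly up to about 46 µM; 100% = DMSO control wells and 0% = empty wells without cells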
Summary of the method: as §1

[11] = Cellular viability qHTS for adrenocortical cancer (ACC) cell line SW-13 (AID 1963989); settings: SW-13 ACC cells viability, CellTiter-Glo, 48 h; activity (max response): active compounds read low;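 further: cells grown in serum-free medium with ITS supplement; on the % scale 0 is the no-effect control and ±100 the full control effect; nearly all actives have a fitted effect of over 65% in size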
Summary of the method: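 Luminescent ATP read-out (CellTiter-Glo, 20 min at room temperature) measured metabolically competent SW-13 cells after 48 h compound treatment. Final concentrations spanned up to 46 uM; bortezomib served as positive control.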

[12] = Cellular viability qHTS for adrenocortical cancer (ACC) cell line NCI-H295R (AID 1963990); further: nearly all actives have a fitted effect of over 60% in size; further: potency means the concentration at half of the fitted maximal effect
Summary of the method: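 IC50 and maximal efficacy derive from four-parameter logistic modelling of titration curves, with reads scaled between DMSO-only wells (0%) and doxorubicin hydrochloride (100% inhibition). Compounds spanned up to 46 uM over 48 h.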

[13] = Viability qHTS for spleen associated tyrosine kinase inhibitor (SYKi) drug resistant MV4-11 cells (AID 1963824); further: nearly all actives have a fitted effect of over 35% in size; further: potency means the concentration at half of the fitted maximal effect
Summary of the method: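 CellTiter-Glo luminescence, read 10 min after reagent addition, reports viability after a 72 hr compound exposure. Cells are an MV4-11 line made resistant to SYK inhibition, seeded at 500 per well onto compound-containing plates.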

CCOC(=O)C=C[C@H](C[C@@H]1CCNC1=O)NC(=O)[C@@H](CC(=O)[C@@H](NC(=O)c1cc(C)on1)C(C)C)Cc1ccc(F)cc1
inactive: Potency [1] | Potency [2] | Potency [3] | Potency [4] | Potency [5] | Potency [6] | Potency [7] | Potency [8] | Potency [9] | Potency [10] | activity (max response) [11] -3.62% | Potency [12]

Oc1c(Cl)cc(Cl)c(Cl)c1Cc1c(O)c(Cl)cc(Cl)c1Cl
active: Potency [1] 8.41 µM | Potency [13] 5.96 µM | Potency [12] 2.06 µM

CCCCCCCOc1ccc(CCC(N)(CO)CO)cc1C(F)(F)F
active: Potency [1] 7.42 µM | Potency [13] 8.33 µM | Potency [12] 10 µM

COc1ccc(-c2cc(=O)c3c(O)cc(O[C@@H]4O[C@H](CO[C@@H]5O[C@@H](C)[C@H](O)[C@@H](O)[C@H]5O)[C@@H](O)[C@H](O)[C@H]4O)cc3o2)cc1O
inactive: Potency [1] | Potency [13] | Potency [12]

NC(=O)c1cnc2[nH]ccc2c1NC1C2CC3C[C@H]1CC(O)(C3)C2 (stereo not given in full)
inactive: Potency [12]
active: Potency [1] 0.105 µM | Potency [13] 0.468 µM

COc1ccccc1-c1cccc(-c2c(O)c3cc(C#N)c(Cl)cc3[nH]c2=O)c1
active: Potency [2] 17.1 µM | Potency [3] 19.1 µM | Potency [4] 6.79 µM | Potency [5] 4.81 µM | Potency [6] 8.55 µM | Potency [7] 10.8 µM | Potency [8] 8.55 µM | Potency [9] 2.7 µM | Potency [10] 5.4 µM
inactive: Potency [1] | activity (max response) [11] -20.9% | Potency [12]

Cc1cn2cc(C(=O)N(C)CCO)cc(N[C@@H]3CCOc4cccc(C)c43)c2n1
inactive: Potency [2] | Potency [3] | Potency [4] | Potency [5] | Potency [6] | Potency [7] | Potency [8] | Potency [9] | Potency [10] | activity (max response) [11] -15% | Potency [12]
active: Potency [1] 2.95 µM

CO[C@@H](C)Cn1c(=O)n(C)c2cnc3ccc(-c4cncc(C(C)(C)O)c4)cc3c21
active: Potency [1] 0.082 µM | Potency [13] 0.332 µM | Potency [12] 0.891 µM

OCCn1cc(-c2ccc3c(c2)CC/C3=N\O)c(-c2ccncc2)n1
active: Potency [1] 16.4 µM | Potency [13] 18.6 µM
inactive: Potency [12]

CC(C)[C@H]1C(=O)N[C@@H](CCCN=C(N)N)C(=O)NCC(=O)N[C@@H](CC(=O)O)C(=O)N[C@H](Cc2ccccc2)C(=O)N1C
inactive: Potency [1] | Potency [13] | Potency [12]

CCN1/C(=C/C=C/c2sc3ccccc3[n+]2CC)Sc2ccccc21
active: Potency [1] 0.0184 µM | Potency [13] 0.058 µM | Potency [12] 10 µM

Cc1cccc(/C=N/Nc2cc(N3CCOCC3)nc(OCCc3ccccn3)n2)c1
active: Potency [1] 1.32 µM | Potency [13] 0.296 µM | Potency [12] 28.2 µM

Cc1nc(C(=O)NCC(=O)O)c(O)c2ccc(Oc3ccccc3)cc12
inactive: Potency [1] | Potency [2] | Potency [3] | Potency [4] | Potency [5] | Potency [6] | Potency [7] | Potency [8] | Potency [9] | Potency [10] | activity (max response) [11] 0.299%

CC(=O)N(C)C1(c2ccccc2)CCN(CCC[C@]2(c3ccc(Cl)c(Cl)c3)CCCN(C(=O)c3ccccc3)C2)CC1
active: Potency [1] 4.11 µM | Potency [2] 1.87 µM | Potency [3] 1.87 µM | Potency [4] 0.526 µM | Potency [5] 2.96 µM | Potency [6] 2.96 µM | Potency [7] 7.43 µM | Potency [8] 0.662 µM | Potency [9] 0.743 µM | Potency [10] 1.05 µM

Cc1ccc(C(=O)OCc2ccc([C@@H](CN)C(=O)Nc3ccc4cnccc4c3)cc2)c(C)c1
active: Potency [1] 1.15 µM | Potency [13] 2.29 µM | Potency [12] 11.3 µM

O=C(NCc1ccc(S(=O)(=O)c2cccc(C(F)(F)F)c2)cc1)c1cnc2[nH]ncc2c1
active: Potency [1] 0.0118 µM | Potency [13] 0.0105 µM | Potency [12] 0.0178 µM

NCC1CCN(c2nccc(-c3ccc4ccccc4c3)n2)CC1
active: Potency [1] 1.16 µM | Potency [13] 1.16 µM | Potency [12] 10 µM

C[C@@H](N)C1CCC(C(=O)Nc2ccncc2)CC1 (stereo not given in full)
inactive: Potency [1] | Potency [2] | Potency [3] | Potency [4] | Potency [5] | Potency [6] | Potency [7] | Potency [8] | Potency [9] | Potency [10] | activity (max response) [11] -5.19% | Potency [12]

Cn1cc(-c2ccc(S(=O)(=O)n3ccc(/C=C/C(=O)Nc4ccccc4N)c3)cc2)cn1
active: Potency [1] 651 nM and 934 nM | Potency [13] 580 nM and 742 nM | Potency [12] 0.891 µM

COc1c(C)c2c(c(O)c1C/C=C(\C)CCC(=O)OCCN1CCOCC1)C(=O)OC2
active: Potency [1] 1.5 µM and 332 nM | Potency [13] 1.19 µM and 833 nM | Potency [12] 1.26 µM

COc1cc(OC)cc(N(CCNC(C)C)c2ccc3ncc(-c4cnn(C)c4)nc3c2)c1
active: Potency [1] 5.25 µM | Potency [13] 4.11 µM | Potency [12] 22.4 µM

CC(C)NC(=O)C1CCC(n2c(NC(=O)c3ccc(F)cc3)nc3ccc(CN4CCC(C(C)(C)O)CC4)cc32)CC1 (stereo not given)
active: Potency [1] 1.02 µM | Potency [13] 2.04 µM | Potency [12] 10.1 µM

O=C(O)COC(=O)Cc1ccccc1Nc1c(Cl)cccc1Cl
inactive: Potency [1] | Potency [13] | Potency [12]

O=C(Nc1ncc(SCCN2CCCC2)s1)[C@]1(c2ccc(S(=O)(=O)C3CC3)cc2)C[C@H]1C1CCCCC1
active: Potency [1] 7.42 µM | Potency [13] 8.33 µM | Potency [12] 7.08 µM

Nc1nccn2c(C3CCC(C(=O)O)CC3)nc(-c3cc4cccc(Cl)c4[nH]3)c12 (stereo not given)
active: Potency [1] 0.934 µM | Potency [13] 580 nM and 1.48 µM | Potency [12] 12.6 µM

Oc1ccc(O)cc1
inactive: Potency [12]
active: Potency [1] 11.9 µM | Potency [13] 13.3 µM

Cn1cc(C2=C(c3cn(C)c4cc([N+](=O)[O-])ccc34)C(=O)NC2=O)c2ccccc21
active: Potency [1] 0.296 µM | Potency [13] 0.372 µM | Potency [12] 0.178 µM

C[N+](C)(CCOc1ccccc1)Cc1cccs1
inactive: Potency [1] | Potency [13] | Potency [12]
